gsp antagonist: gsp mutant antagonism. gsp-mutant cells, cAMP HTRF, 30 min. Potency, µM (top dose mostly 76.9 µM), for inactives: at the top dose activity change, negative = inhibition, most hits filed as inhibitors. actives 0.4% (n = 340,000). AID 624288; calls by dose curve; cell line not stated here;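 also: intracellular cAMP measured with PDE inhibitor Ro 20-1724 present during compound exposure; % is scaled to controls: 0 for no effect and ±100 for the full control effect; nearly all actives have a fitted effect of over 65% in size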
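HTRF cAMP read-out (cAMP-d2 plus anti-cAMP antibody-K in lysis buffer, 30 min RT). Before lysis, cells are exposed to compounds with […] for 30 min at 37C in DPBS containing Ca/Mg, BSA and Tween 20.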
Rango complex inh: Rango-importin beta binding inhibition. Q14974. Rango CFP/YFP FRET sensor + importin beta, 45 min. Potency, µM (titrated, usually from 92.2 µM), without a hit: top-dose inhibition of complex formation. actives 0.031% (n = 340,000). AID 540263;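 also: 0% = DMSO wells and 100% = buffer wells lacking importin beta; nearly all actives have a fitted effect of over 15% in size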
Target sequence (Q14974 whole entry, looked up): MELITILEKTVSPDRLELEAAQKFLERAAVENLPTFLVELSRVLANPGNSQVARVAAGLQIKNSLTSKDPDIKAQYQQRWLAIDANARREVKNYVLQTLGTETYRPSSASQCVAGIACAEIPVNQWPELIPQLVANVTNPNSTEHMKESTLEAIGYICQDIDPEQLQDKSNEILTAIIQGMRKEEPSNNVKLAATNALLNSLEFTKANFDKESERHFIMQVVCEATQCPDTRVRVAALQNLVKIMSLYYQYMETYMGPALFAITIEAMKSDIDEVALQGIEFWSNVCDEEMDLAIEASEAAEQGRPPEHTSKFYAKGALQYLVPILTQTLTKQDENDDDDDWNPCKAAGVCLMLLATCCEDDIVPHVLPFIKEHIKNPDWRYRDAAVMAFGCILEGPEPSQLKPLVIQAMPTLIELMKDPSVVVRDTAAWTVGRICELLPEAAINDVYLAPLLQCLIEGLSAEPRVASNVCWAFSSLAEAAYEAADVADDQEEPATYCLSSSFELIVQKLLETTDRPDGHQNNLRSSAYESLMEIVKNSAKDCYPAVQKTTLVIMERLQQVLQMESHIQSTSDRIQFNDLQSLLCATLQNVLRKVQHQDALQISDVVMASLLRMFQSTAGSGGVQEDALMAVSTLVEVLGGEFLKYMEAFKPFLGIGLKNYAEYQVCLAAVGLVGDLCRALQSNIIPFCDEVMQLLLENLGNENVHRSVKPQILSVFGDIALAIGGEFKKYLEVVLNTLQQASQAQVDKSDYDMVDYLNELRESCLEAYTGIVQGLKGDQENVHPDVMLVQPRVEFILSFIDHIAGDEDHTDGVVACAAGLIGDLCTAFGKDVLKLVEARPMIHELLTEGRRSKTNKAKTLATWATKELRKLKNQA
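Inhibition scored from the CFP 486 nm/YFP 530 nm FRET ratio 45 min after adding 0.125 microM importin beta to 50 nM Rango biosensor preincubated 5 min with compound (room temperature, PBS with DTT, Tween-20, BSA). No-importin wells as positive control.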
gsp ag: agonists of gsp mutant (McCune-Albright syndrome). Potency, µM (doses to about 76.9 µM), for inactives: at the top dose activation (cAMP increase), hits mostly activators. gsp mutant cells, cAMP HTRF, 30 min. actives 0.13% (n = 340,000); active = well fitted activation curve with a large enough effect; inconclusive = small, poorly fitted or top-dose-only effect, or another doubt; inactive = no such curve, though single readings can be large or run the other way; cell line not stated here;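 also: phosphodiesterase inhibitor Ro 20-1724 added with compounds to block cAMP breakdown; nearly all actives have a fitted effect of over 60% in size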
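Cells stably selected in G418 were plated at 2000/well, grown 16-24 hr, then given compounds in DMSO with the PDE inhibitor […] (300 uM solution added) for 30 min at 37C; cAMP was read by HTRF.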
Rango dissoc inh: prevents RanGTP from dissociating the Rango-importin beta complex; O95149+P62826; Biochemical FRET Rango-importin beta, RanGTP-induced dissociation; Potency, µM (titrated, usually from 46.1 µM), inactives show at the highest dose activity change, negative = inhibition; actives 0.071% (n = 340,000); also: % of control where 0% means no effect; nearly all actives have a fitted effect of over 45% in size
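Recombinant Rango FRET biosensor (EYFP–snurportin 1 IBB–cerulean CFP10) at 0.1 uM premixed with 0.25 uM importin beta in PBS, 1 mM DTT, 0.02% Tween-20, 0.1% BSA. Compound added 5 min; RanGTP-RCC1 (0.6 uM Ran, 2 mM GTP, 0.2 uM RCC1) then triggers release, read at 45 min.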
The depositor's hits bear a star; ? = inconclusive; nt = no result given; [ ] = another dose, or the depositor's remark. Only some compounds are listed: those with a hit (about 0.66% of all), similar ones and a draw of the others. Unless noted, calls follow the shape of the full dose curve. Potency is read from the fitted curve at half-maximal effect.

SMILES | gsp antagonist | Rango complex inh | gsp ag | Rango dissoc inh
CN1/C(=C\C(=O)c2ccco2)C(C)(C)c2ccccc21 | 35.5µM* | ? | -9.2% | ?
COc1ccc(N(CC(=O)N/N=C/c2cc(OC)ccc2OC)S(=O)(=O)c2ccccc2)cc1 | -11.8% | 0.1% | -1.7% | 19.3%
O=[N+]([O-])c1ccc(-c2cn3c(n2)CCC3)cc1 | 4.4% | 0.1% | 14.1µM* | 10.7%
COc1ccc(N(CC(=O)N/N=C/c2ccc(OC)cc2OC)S(=O)(=O)c2ccccc2)cc1 | 31.6µM* | 1.6% | -4.8% | 22.7%
CC1CCN(C(=O)C2CCN(C(=O)c3cc4sccc4n3Cc3ccc(F)cc3)CC2)CC1 | ? | 2.4% | -36.8% | -15.9%
COCCN(Cc1ccccc1)C(=O)c1cccc(S(=O)(=O)N2CCN(Cc3ccccc3)CC2)c1 | nt | nt | -54.0% | nt
Cc1ccc(C(=O)Nc2nc(=O)n(C(=O)CC(C)C)s2)cc1 | -34.6% | -1.4% | -13.4% | 2.2%
CCOC(=O)c1sc(SCC(=O)Nc2ccc(N(C)C)cc2)nc1N | 28.2µM* | -1.1% | -1.2% | 0.4%
CC(C)CC(=O)n1sc(NC(=O)c2ccccc2)nc1=O | 28.2µM* | 0.3% | -43.8% | -16.8%
CC1(C)CC[C@]2(C(=O)O)CC[C@]3(C)C(=CC[C@@H]4[C@@]5(C)CC[C@H](O[C@@H]6O[C@H](C(=O)O)[C@@H](O)[C@H](O[C@@H]7OC[C@H](O)[C@H](O)[C@H]7O)[C@H]6O)C(C)(C)[C@@H]5CC[C@]43C)[C@@H]2C1 | 44.7µM* | -0.9% | nt | -15.5%
CN(C)c1ccc(NC(=O)CSc2nc(N)c(C(=O)Nc3ccc(N(C)C)cc3)s2)cc1 | ? | -1.4% | 1.6% | -12.3%
Brc1ccc(N/N=C(/N=Nc2nn[nH]n2)c2ccccc2)cc1 | 22.4µM* | -1.2% | -1.1% | 13.3%
Cc1ccc([C@H]2C[C@@H](n3cc(COC(=O)c4ccccc4)nn3)[C@H](O)CN2C(=O)C2CCCCC2)cc1 | nt | nt | -91.3% | nt
O=C(Nc1ccc(Cl)cc1)c1cc2c(cc1O)[nH]c1ccccc12 | 35.5µM* | -1.8% | -6.2%[15.4 µM] | -10.5%
CC(=O)Nc1ccc(N=C(C2=C(O)c3ccccc3C2=O)c2ccccc2)cc1 | 35.5µM* | 0.3% | -28.8% | 17.4%
COCCNC(=O)CN1C(=O)/C(=C/c2ccccc2)Oc2ccc(C(C)(C)C)cc21 | 28.2µM* | 0.3% | 13.5% | 13.1%
COc1ccc(C#Cc2cnc3c(c2)C(=O)N([C@H](C)CO)C[C@@H](C)[C@H](CN(C)C(=O)CN(C)C)O3)cc1 | nt | nt | -119.9% | nt
C#CCN(C[C@@H]1[C@@H](OC(=O)Nc2cccs2)[C@@H](OC(=O)Nc2cccs2)Cn2c(=O)n(CCCCCC)c(=O)n21)S(=O)(=O)c1ccc(C)cc1 | nt | nt | 2.7% | nt
CC1OC(OC2C(CO)OC(OCC3OC(OC(=O)[C@@]45CCC(C)(C)C[C@@H]4C4=CC[C@@H]6[C@@]7(C)CCC(OC8OCC(O)C(O)C8OC8OC(C)C(O)C(O)C8O)[C@@](C)(CO)C7CC[C@@]6(C)[C@]4(C)CC5)C(O)C(O)C3O)C(O)C2O)C(O)C(O)C1O (stereo partly drawn) | 39.8µM* | 0.2% | nt | -9.2%
C[C@@H]1CN([C@@H](C)CO)C(=O)CCCn2cc(nn2)CO[C@H]1CN(C)S(=O)(=O)c1ccc(Cl)cc1 | nt | nt | 12.7% | nt
COc1cc(CCC(=O)Nc2ccc(Br)c(C(F)(F)F)c2)cc(OC)c1OC | 28.2µM* | 0.3% | 0.0%[15.4 µM] | 1.7%
CCCCN1C(=O)c2ccc(C(=O)Nc3ccc(C)c(S(=O)(=O)N(C)C)c3)cc2C1=O | 28.2µM* | -4.8% | -11.1% | -4.7%
O=[N+]([O-])c1ccc(N/N=C/c2sc(N3CCOCC3)nc2-c2ccccc2)c(S(=O)(=O)Nc2ccc(Cl)cc2)c1 | -25.4% | 12.0% | ? | ?
CCOc1ccc(-c2c(C(=O)N/N=C/c3c[nH]c4ccccc34)nnn2-c2nonc2N)cc1 | 25.1µM* | -0.3% | ? | 0.5%
CCOc1ccc(/C=N/NC(=O)c2nnn(-c3nonc3N)c2-c2ccc(OCC)cc2)cc1 | -10.9% | -0.8% | 21.7%[15.4 µM] | 19.4%
SMILES | gsp antagonist | Rango complex inh | gsp ag | Rango dissoc inh
Nc1nonc1-n1nnc(C(=O)N/N=C/c2cccc(Cl)c2)c1-c1cccs1 | 39.8µM* | 5.3% | -2.4% | 15.1%
CC1(C)CN(Cc2ccccc2)C(=O)[C@H]1CC(=O)Nc1ccc(Br)cc1 | nt | nt | -66.0% | nt
CCn1c(SCCN2CCOCC2)nc2c1c(=O)n(C)c(=O)n2C | 0.4% | 2.0% | 28.9%[15.4 µM] | -11.9%
O=Cc1ccc2c(c1)OCCOCCOCCOCCO2 | nt | nt | 14.4% | nt
CN1/C(=C\C(=O)COC(=O)c2ccco2)C(C)(C)c2ccccc21 | -0.2% | 0.4% | -12.2% | 5.7%
O=C(CC(c1ccccc1)c1ccccc1O)NCc1ccccc1Cl (stereo not drawn) | 35.5µM* | -5.9% | 0.0% | -0.1%
COc1cc(OCc2ccccc2)c2c(CCC(=O)O)cc(=O)oc2c1 | -11.0% | -0.3% | 26.8% | 1.5%
CC12CCC(O)CC1=CCC1C2CCC2(C)C3=NN=CC3CC12 (stereo not drawn) | -11.4% | -0.3% | 15.5% | -6.3%
C(=N\Nc1nc(-c2ccccc2)cs1)/c1ccncc1 | -4.7% | 4.6% | -18.8%[15.4 µM] | 2.7%

Screens from PubChem BioAssay.
